An excerpt weighted towards active compounds, which were near 3.7% of everything screened.
A549 tox – A549 cytotoxicity, counter-screen for Nrf2 inhibitors; A549 ARE-Fluc cells, CellTiter-Fluor viability, 18-24 h; Potency, µM (doses to about 46 µM), most hits filed as inhibitors; hit rate 0.16% among 390,000; AID 504648
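Cytotoxicity counterscreen: CellTiter-Fluor fluorescence was measured in A549 ARE_Fluc cells after 18-24 h of compound exposure in a concentration series. The subsequent BugLite luminescent read reports ARE-luciferase activity.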
Nrf2 block – inhibitors of Nrf2 signaling. A549 ARE-Fluc reporter, luciferase luminescence, 18-24 h. Potency, µM (series often up to 46 µM), usual class: inhibitors. hit rate 2.1% among 360,000. AID 504444; further: nearly all actives have a fitted effect of over 60% in size
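Concentration-response testing used A549 ARE_Fluc cells at 5000 cells/well. Following an 18-24 h compound incubation, viability was read by fluorescence (Ex 405/Em 525) and luciferase output by luminescence.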
ELG1 DNA repair – ELG1-dependent DNA repair inhibition | HEK293T ELG1-luciferase reporter, luminescence, 16 h; DNA damage induced by 5-fluorouridine | Potency, µM (titrated, usually from 46.1 µM), usual class: inhibitors | hit rate 2.3% among 330,000 | AID 504467; further: nearly all actives have a fitted effect of over 55% in size
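DMSO vehicle served as the neutral condition. Each well held 2,000 cells given 5-fluorouridine plus compound; after 16 hr at 37 °C/5% CO2, ONE-Glo was added and luciferase measured 30 min later.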
Nrf2 ARE act – Nrf2 pathway activation. hit rate 0.31% among 410,000. AREc32 ARE-luciferase reporter (MCF7-derived line), luminescence, 24 h. Potency, µM (titrated, usually from 46.1 µM), usual class: activators; further: nearly all actives have a fitted effect of over 65% in size
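Luminescent ARE reporter assay in AREc32_Fluc cells: overnight plating at 37 deg C, 24 hr compound incubation, Steady-Glo added, 30 min RT before reading.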
Large screens that a line does not name were inactive. The call rests on the fitted dose curve; in most records, active means well fitted curve in the direction sought with a large enough effect; inconclusive means small, poorly fitted or top-dose-only effect, or another doubt; inactive means no such curve, though single readings can be large; an effect the other way counts as inactive or inconclusive.

COC(=O)C(C)NC(=O)C1CCCN1C(=O)CNC(=O)OCc1ccccc1 (stereo not given)	none
CCCOc1ccc(NC(=O)CC2C(=O)N(c3cccc(OC)c3)C(=O)N2Cc2cccs2)cc1 (stereo not given)	none (no result: ELG1 DNA repair)
CCCCn1c(N)c(N(CCC(C)C)C(=O)c2ccc([N+](=O)[O-])s2)c(=O)[nH]c1=O	Nrf2 block inconclusive
COC(=O)c1cccc(NC(=O)c2nsc3ccccc23)c1	none (no result: ELG1 DNA repair)
COc1ccc(C(C)(C)C)cc1NC(=O)c1[nH]c(C)c(C(C)=O)c1C	Nrf2 block inconclusive, ELG1 DNA repair 5.8µM
COc1ccc(-c2nc(CSCC(=O)N3CCc4ccccc4C3)c(C)o2)cc1OC	ELG1 DNA repair inconclusive
O=C(Nc1ccc(F)cc1)c1ccccc1F	Nrf2 block inconclusive (no result: ELG1 DNA repair)
COc1ccc(NC(=O)c2ccco2)cc1S(=O)(=O)N1CCCCC1	none
COc1ccc(N2CCN(CCCNC(=O)C3CCC(CNc4nc(=S)[nH]c5ccccc45)CC3)CC2)cc1 (stereo not given)	A549 tox inconclusive, Nrf2 block 6.51µM, ELG1 DNA repair inconclusive
COC(=O)CSc1ccc(S(=O)(=O)N2CCCCCC2)cc1[N+](=O)[O-]	ELG1 DNA repair 10µM
CN(/N=C\c1ccc(O)c(O)c1)c1nc(-c2ccccc2)cc(-c2ccccc2)n1	ELG1 DNA repair 13µM
CC1(C)CC2CC(C)(CN2Cc2c(O)ccc3ccccc23)C1 (stereo not given)	none
CC1(C(=O)Nc2ccc3c(c2)OCCO3)CCC(=O)N1C1CCN(Cc2ccccc2)CC1 (stereo not given)	none (no result: A549 tox, Nrf2 block, ELG1 DNA repair)
CN1CCCN(Cc2nc(-c3cccc(C(F)(F)F)c3)no2)CC1	ELG1 DNA repair inconclusive
O=C(/C=C/c1ccc(Br)o1)NC(c1ccccc1)c1ccccc1	Nrf2 block 25.9µM
CCOC(=O)C1CCN(C(c2cccnc2)c2c(NC(=O)c3ccco3)sc(C)c2C)CC1 (stereo not given)	Nrf2 block 15µM, ELG1 DNA repair 15µM
Cc1cc(-c2nn(-c3ccccc3F)cc2CN(C)CC(O)CO)c(C)s1 (stereo not given)	none
O=C(Cn1cnc2onc(-c3ccc(F)cc3)c2c1=O)Nc1cccc(C(F)(F)F)c1	Nrf2 block 23µM (no result: ELG1 DNA repair)
COc1ccc(NC(=O)c2c(N)no[n+]2[O-])c(OC)c1	ELG1 DNA repair inconclusive
CC(=O)Nc1cccc(C(=O)NC2CCCc3c2cnn3-c2ccc(C(C)(C)C)cc2)c1 (stereo not given)	Nrf2 block inconclusive, ELG1 DNA repair 8.2µM
C[C@H](CO)N1C[C@H](C)[C@H](CN(C)S(=O)(=O)c2cccc(F)c2)Oc2ncc(-c3cccc(C(=O)N(C)C)c3)cc2C1=O	none (no result: A549 tox, Nrf2 block, ELG1 DNA repair)
Cc1nc(N2CCN(c3ccccn3)CC2)c2c(C)c(C(=O)N3CCN(c4ccc(F)cc4)CC3)sc2n1	Nrf2 block 18µM, ELG1 DNA repair 23µM
O=C(C[n+]1ccccc1)N/N=C/c1cc(Br)cc(Br)c1O	Nrf2 block inconclusive, ELG1 DNA repair 20.6µM
COc1ccccc1N1CCN(C(=O)c2cc3c(C)nc4ccccc4c3o2)CC1	Nrf2 block inconclusive, ELG1 DNA repair 13µM
COc1ccccc1-c1nnc(NC(=O)CCS(=O)(=O)c2ccc(F)cc2)o1	Nrf2 ARE act 22.4µM (no result: A549 tox, Nrf2 block, ELG1 DNA repair)
COc1ccc(C(=O)NC(Nc2ccc(C)cc2)C(Cl)(Cl)Cl)cc1 (stereo not given)	A549 tox inconclusive, Nrf2 block 20.6µM
COc1cc(OC)cc(C(=O)OCn2nnc3ccccc3c2=O)c1	none
Cc1nc(N2CCN(S(=O)(=O)c3ccccc3C#N)CC2)c2c(-c3ccccc3)csc2n1	Nrf2 block inconclusive, ELG1 DNA repair 12µM
C#CCN(CC=C)C(=O)c1ccc(OC2CCN(S(=O)(=O)N(C)C)CC2)cc1	ELG1 DNA repair 20.6µM
CCOC(=O)C1=CC[C@]2(C)c3c(c4ccccc4n3C)C(=O)C1N2C	none
COc1ccc(OC)c(CCNC(=O)CS(=O)(=O)Cc2nc(-c3ccccc3Cl)oc2C)c1	Nrf2 block inconclusive, ELG1 DNA repair 21µM
CCC1CN(C(=O)N2CCC(C(=O)NCCc3cc(OC)ccc3OC)CC2)c2ccccc2O1 (stereo not given)	Nrf2 block 23µM (no result: ELG1 DNA repair)
N#CCCN(Cc1ccccc1)C(CCc1ccccc1)C(=O)NC1CCCCC1 (stereo not given)	none (no result: A549 tox, Nrf2 block, ELG1 DNA repair)
CNc1ccc(-c2cccc(CO)c2)cn1	none (no result: A549 tox, Nrf2 block, ELG1 DNA repair)
COC(=O)c1sccc1NC(=O)c1ccccc1Br	Nrf2 ARE act inconclusive (no result: ELG1 DNA repair)
CCN(CC)c1nc(SCCOC(=O)Nc2ccccc2)nc(N(CC)CC)n1	A549 tox inconclusive, Nrf2 block 21µM
Cc1cc2cc(C(c3nnnn3CC3CCCO3)N3CCCc4ccccc43)c(=O)[nH]c2cc1C (stereo not given)	Nrf2 block inconclusive
Cc1ccc(Oc2ccc(OCC(=O)NC3CCS(=O)(=O)C3)cc2)cc1 (stereo not given)	Nrf2 block inconclusive, ELG1 DNA repair 12µM
O=C(CSc1nnc2n(C3CCCC3)c(=O)c3ccccc3n12)N1CCCCCC1	ELG1 DNA repair inconclusive (no result: Nrf2 block)
Cc1ccc2c(C)nc(Nc3nc(CSc4nc5ccccc5[nH]4)cc(=O)[nH]3)nc2c1	Nrf2 block inconclusive, ELG1 DNA repair 4.6µM
CN=c1scc(-c2ccccc2F)n1/N=C/c1ccc(O)c(O)c1O	A549 tox inconclusive, Nrf2 block 12µM, ELG1 DNA repair inconclusive
Cc1ccc(NC(C#N)c2ccccc2OCc2ccccc2)cc1 (stereo not given)	none
CN(C)c1ccc(CNc2ncc(Br)cc2Br)cc1	ELG1 DNA repair inconclusive
Cn1c(=O)n(Cc2ccc(F)cc2)c(=O)c2c1nc1n2CCCN1Cc1ccccc1	ELG1 DNA repair 21µM (no result: Nrf2 block)
COc1ccccc1N1CCN(C(=S)Nc2ccc(S(=O)(=O)N3CCOCC3)cc2)CC1	Nrf2 block inconclusive, ELG1 DNA repair inconclusive
C=CC(=O)Nc1cccc(CN2C(=O)N(c3cc(OC)cc(OC)c3)Cc3cnc(NCCCCN(CC)CC)nc32)c1	A549 tox 6.5µM (no result: ELG1 DNA repair)
S=C(NCc1ccc(Cl)cc1)NC1CCN(Cc2ccccc2)CC1	ELG1 DNA repair 18.3µM
COc1ccc(OC)c(CCNC(=O)C(=O)Nc2ccc3nc4n(c(=O)c3c2)CCCCC4)c1	Nrf2 block 20.6µM, ELG1 DNA repair inconclusive
O=C(NCC(c1ccco1)N1CCCC1)c1cccc(S(=O)(=O)N2CCc3ccccc32)c1 (stereo not given)	none (no result: A549 tox, Nrf2 block, ELG1 DNA repair)
Cc1nnc(SCC(=O)N2c3ccccc3C(C)(c3ccccc3)CC2(C)C)s1 (stereo not given)	A549 tox inconclusive, Nrf2 block 23.1µM
COc1ccc(-c2cc(C(F)F)n3ncc(C(=O)N4CCCc5ccccc54)c3n2)cc1	none
Cc1ccc(NC(=O)CNCc2cccs2)cc1Br	ELG1 DNA repair inconclusive
CC(=O)c1ccc(C(=O)N2CCC(n3nccc3NC(=O)C3CC3)CC2)cc1	none
Cc1ccc(C2(C)CC(C)(C)N(C(=O)CSc3nnc(C)s3)c3ccccc32)cc1 (stereo not given)	A549 tox inconclusive, Nrf2 block 20.6µM
CCCc1nc2ccccc2c(C(=O)OCC(=O)Nc2ccc(S(=O)(=O)N3CCOCC3)cc2)c1CC	A549 tox inconclusive, Nrf2 block 23.1µM, ELG1 DNA repair 20.6µM
COc1ccc(CCC(=O)Nc2ccc(Cl)c(S(=O)(=O)N3CCCC3)c2)cc1	Nrf2 block 18µM, ELG1 DNA repair 4.6µM

Source: PubChem
